The chains are these.
T1: UNK ZnF1-3 (human, UniProt Q9C0B0 31-174)
T1 sequence: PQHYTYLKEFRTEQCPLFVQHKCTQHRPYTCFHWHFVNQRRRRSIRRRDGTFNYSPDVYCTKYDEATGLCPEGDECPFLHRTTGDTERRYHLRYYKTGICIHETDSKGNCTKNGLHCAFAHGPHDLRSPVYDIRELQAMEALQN

B1: chr1:59925254:59925255:+_ENSMUSG00000067336_ENSMUST00000087435|mus_hu|FALSE|FALSE (ssRNA)
RNA: GGGAGUUCUACAGUCCGACGAUCAUCUUGUUCUGAACAUGGAUUGCUGUUGUUGUUAUUGGAAUUAGUUCGGCCACCUUCUAGUGGCCGUUCCCUCCUGUCCACAAGACGAUCCAGAACACCUUCAUCAUGGCCAGCUUGUUGCAACAGAGGAUUGAGCAUCA
B2: chr4:101271765:101271766:+_ENSMUSG00000028528_ENSMUST00000094953|mus_mus|motif|central (ssRNA)
RNA: GGGAGUUCUACAGUCCGACGAUCAGACUUGGGUGACAAGUUGUAUACUGUGUAGUGGUCAAGAUGUCUGGAAUCCAAAAAGCGGCGGAUGUCAUCAACCUGAUUCCUGAAUCCUAUGUCAACACUAUCCACAGGAAAGGACAUCAACAGAGGAUUGAGCAUCA
B3: 5953805_5956048_782_CDS_ENSMUSG00000024833_ENSMUST00000025752|mouse|control|control (ssRNA)
RNA: GGGAGUUCUACAGUCCGACGAUCCAAGCCCUGUGCGGAGCCAAAGGUGGUCACCACUUCUCCCCGGUUGGUUCUGGAGGUGUAUUUCUGGGAGGGGGUAGCACUCGGGGAGAAACUUGACGGUGAGAGAAGCUGACGUGGGCUCAACAGAGGAUUGAGCAUCA
B4: chr2:39278355:39278356:-_ENSG00000115904_ENST00000402219|hu_mus|motif|central (ssRNA)
RNA: GGGAGUUCUACAGUCCGACGAUCACAGCUUCCUACUAAUGGGUGGGGACUGCCUUCAUCUGUCAUUUCUACAGUAUCUUCGGUAUGGCCCAGUAACUUUACACUAAGUUCAUGUAUAUCUACUAUACGACUGAAUAUGUUUUCCAACAGAGGAUUGAGCAUCA
B5: chr17:27717376:27717377:-_ENSMUSG00000024213_ENSMUST00000025050|mus_mus|FALSE|FALSE (ssRNA)
RNA: GGGAGUUCUACAGUCCGACGAUCCACAGGACAGAUUUUUAGAAAGUUUCAUCGCACAUGGGUGUCUUUUAAUGAAAAAAAAAAAAAAAAUUCAGAGGAAAUAUCUGGCCAGGCCGGGACGAGACAAAUGGGAGUGCUUCGGAACAACAGAGGAUUGAGCAUCA
B6: chr1:66485854:66485855:+_ENSMUSG00000015222_ENSMUST00000077355|mus_mus|FALSE|FALSE (ssRNA)
RNA: GGGAGUUCUACAGUCCGACGAUCCCUUUCAGAAUGUAUUGGAUAGCCUUCAGGCACAUGAAAGGUAAAAAUGCAAUUUAAAAAAUAAUAAUAAUACUCCAUGCAAAACAGAGCAGAGCGAAAAUAAUUGUCCGAUUGUAUCCACAACAGAGGAUUGAGCAUCA
B7: 24503659_24515395_812_3pUTR_ENSG00000112294_ENST00000357578|human|control|control (ssRNA)
RNA: GGGAGUUCUACAGUCCGACGAUCGCUCAGCCAGGGCCAGGGCGGAGAAGGGCGUGUCUUCGGCAGGCUUCACCACGACAGUACAGCCGGCUGCCAGGGCGGCCCCCACCUUCCGGGUGAUCAUGGCACUGGGGAAAUUCCACGCAACAGAGGAUUGAGCAUCA
B8: 1087333_1088580_755_CDS_ENSG00000067064_ENST00000381344|human|control|control (ssRNA)
RNA: GGGAGUUCUACAGUCCGACGAUCUACAUUCUUCCUCACCAACAAAAUGUAAUCAAUUUCAUGUUCACCCCAGAUACCAUCAGACUGAGCUUUGUAGUGAAUUCGUGUUAAAUAAUUAAUUUCUUCUGGAGGAACCUCUUCCAACAACAGAGGAUUGAGCAUCA
B9: chr19:15271055:15271056:-_ENSG00000074181_ENST00000263388|hu_hu|motif|central (ssRNA)
RNA: GGGAGUUCUACAGUCCGACGAUCCAUAUAUAUAUUUUGUAAAAAAUAAUAAUAAUAAGUUUGUUUAAAUGAAUUUGUUUCGGUACAAAAUGUAAAAAAAAAAAGAAAAAUAAAAAUAAUAAUAAUUCAUUCAUGUCAGAGUGUCAACAGAGGAUUGAGCAUCA
B10: chr14:49642940:49642941:-_ENSMUSG00000061244_ENSMUST00000162175|mus_mus|FALSE|FALSE (ssRNA)
RNA: GGGAGUUCUACAGUCCGACGAUCUAAAGCAUAAUCAAUAUGCUCAAUACAUAAAAAUUCCACAAGAAUGGUAAAAAUUCUAAAGGCAUUCCUUGGUAAAUCAGAAGGAUCAGAAAGCCUAUGACAUCUUUCAAAGGCUUGUUUCAACAGAGGAUUGAGCAUCA
B11: chrX:45232703:45232704:-_ENSMUSG00000031099_ENSMUST00000088973|mus_hu|FALSE|FALSE (ssRNA)
RNA: GGGAGUUCUACAGUCCGACGAUCAGAUGGGACCCAUCGUUUAAAUUCAUUCAUCCAGUUGUGUAAAGUAGACUUUGGAACUAAAACCAUGUGAGGUCCAGGAAUAUUUCGGUAGUGUUUCAGGUAACCAAGCAAAGCAAUUGUCAACAGAGGAUUGAGCAUCA
B12: chr1:40083102:40083103:+_ENSMUSG00000026074_ENSMUST00000163854|mus_hu|FALSE|FALSE (ssRNA)
RNA: GGGAGUUCUACAGUCCGACGAUCCAUGAAACAAAUUCUUUCUCAAGACAUUUAUUACAAAUGUCAUGAAUAUAUUCAUAAAGUAAAAUUGGUUUAAAAAAACAGAGAACAAGAGAGCAAGUGAGAAAACGAGAAAAGCCAGGACAACAGAGGAUUGAGCAUCA
B13: chr16:28827448:28827449:-_ENSMUSG00000051065_ENSMUST00000100023|mus_hu|FALSE|FALSE (ssRNA)
RNA: GGGAGUUCUACAGUCCGACGAUCAAAUAUCAGUAGUGGUGAAAGCUCAUAAGAAAAAAGACAAAAACAAAAUAAUAAAAAUAAUAGGAUAGAAUCGUUAAGCAUCAGAAAGAGAUUUGUUUCCCCAUACCCAUGAACAAAUUUCAACAGAGGAUUGAGCAUCA
B14: chr2:192256868:192256869:+_ENSG00000128641_ENST00000304164|hu_hu|FALSE|FALSE (ssRNA)
RNA: GGGAGUUCUACAGUCCGACGAUCUGGGUUUCGGAUGAAUAUCUUUGAUCUACCAAAGGAGUAUUCUUCCACGGGAAUUUCUAAUUCAUUAAAUAGGACCUCCACACCAGACCUGGCUGGUCCUUUCCAAUGAGGCCAUGUUUGCAACAGAGGAUUGAGCAUCA

This passage reports binding signal results from PMC12136788.

Whole data set: some 24,000 sequences, median “enrichment r” near 0.99, cut for the highest 2% near 3.7. What follows is part of a selection rich in the highest values, with near analogues and random picks from the rest.

The target of this assay is T1, UNK ZnF1-3. The assay can be described thus: nsRBNS (natural sequence RNA bind-n-seq); RBNS binding buffer (assumed for nsRBNS): 25 mM Tris pH 7.5, 150 mM KCl, 3 mM MgCl2, 0.01% Triton X-100, 500 ug/ml BSA, 20 U/ml SUPERase-In, 4 C; UNK is unkempt and MSI1 is Musashi-1; names of the RNAs are library labels; protein concentration not given here; high values mean tight binding.
Molecule B1 registered a binding signal of 0.391 enrichment R.

On to B2, for which the binding signal amounted to 0.93 enrichment R.

In the case of B3, the binding signal amounted to 1.38 enrichment R.

B4: the binding signal turned out to be 0.721 enrichment R.

As to B5, the binding signal amounted to 4.44 enrichment R.

For B6, the binding signal was found to be 5.46 enrichment R.

Turning to B7, the binding signal is 1.27 enrichment R.

In turn, B8 registered a binding signal of 3.42 enrichment R.

Regarding B9, the binding signal is 11.2 enrichment R.

B10 registered a binding signal of 0.307 enrichment R.

B11 registered a binding signal of 1.15 enrichment R.

Molecule B12 had a binding signal of 2.12 enrichment R.

B13 registered a binding signal of 8.38 enrichment R.

B14 yielded a binding signal of 0.529 enrichment R.
